# Assay outcomes: PubChem, several laboratories
# NADH coupling = inhibition of NAD/NADH coupling enzymes, library profiling; coupled PK/LDH NADH assays, four targets; IC50, µM (titrated, usually from 10 µM), without a hit: at the top dose inhibition; hit rate 0.02% among 65,000; AID 774;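 active = single-dose screening hits from any of four coupled enzyme assays that gave an IC50 when retested across doses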;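 note: the DPM-DC format reads NADH fluorescence rather than 340 nm absorbance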
# Hsp90 inh = displaces geldanamycin probe from tumor Hsp90. P07900. NCI-N417 lysate Hsp90, Cy3B-geldanamycin FP displacement. inhibition, % at 30 µM. hit rate 0.35% among 64,000;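 active = inhibition above 50%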;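 note: 0% = tracer plus lysate wells and 100% = tracer alone without lysate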
# A340 absorber = compounds absorbing at 340 nm. compound absorbance at 340 nm, fold over control. fold change at 10 µM. 65,000 tested, under 10 active;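 active = at 10 µM dose, initial 340 nm absorbance at least 2 fold that of control wells; inactive = change under 2 fold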;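 note: initial absorbance extrapolated from kinetic A340 decline of NADH oxidation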
# Fluor 339 460 = intrinsic fluorescence of library compounds, ex339/em460 – biochemical, MLSMR library, data from DPM-DC assay, artefact control, profiling panel. compound autofluorescence, ex339/em460 nm, NADH buffer; active compounds read high; 1 = no-compound wells, NADH background. fluorescence fold increase at 10 µM. hit rate 5.5% among 65,000. AID 709;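 active = at 10 µM, mean starting fluorescence two-fold or more over control wells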;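 note: signal is the first read of a kinetic run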
# Cdc25B inh = human M-phase inducer phosphatase 2 inhibition. P30305. recombinant Cdc25B, OMFP fluorescence Ex485/Em525. inhibition, %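 (compounds tested at 10 µM final in the well)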. hit rate 0.1% among 65,000; in the data active = inhibition above about 50%
# DUSP1 inh = blocks human MKP-1 phosphatase activity; recombinant MKP-1, OMFP hydrolysis fluorescence; hit rate 0.15% among 65,000; AID 374; inhibition, %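 (compounds tested at a single concentration somewhere between 10 and 100 µM)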;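 active = inhibition above about 50%, limit read from the data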;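 note: 0% = DMSO max control wells and 100% = wells with enzyme stopped by NaOH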
# Target sequence (P28562 whole entry, looked up): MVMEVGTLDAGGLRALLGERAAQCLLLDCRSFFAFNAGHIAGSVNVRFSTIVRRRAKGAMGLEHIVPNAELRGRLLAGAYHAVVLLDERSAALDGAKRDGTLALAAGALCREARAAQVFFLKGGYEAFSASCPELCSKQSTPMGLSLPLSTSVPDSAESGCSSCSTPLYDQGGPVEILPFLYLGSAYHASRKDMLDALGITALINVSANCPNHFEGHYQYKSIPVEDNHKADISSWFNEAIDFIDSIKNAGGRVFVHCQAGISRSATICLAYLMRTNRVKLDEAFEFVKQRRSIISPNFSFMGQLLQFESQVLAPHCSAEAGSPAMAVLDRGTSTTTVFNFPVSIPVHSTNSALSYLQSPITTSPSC
# Active calls of the source: *; · = not tested or not shown. Shown are actives, neighbours in structure and some others; about 5.7% of the full set was active somewhere.
SMILES,NADH coupling,Hsp90 inh,A340 absorber,Fluor 339 460,Cdc25B inh,DUSP1 inh
CCCCOc1ccc(C(=O)NCC(=O)NCC(=O)OCC)cc1,5.0%,-0.4,1.04,1.01,90.9*,-25.3
CCc1noc2c1/C(=N\O)CC(c1ccccc1)C2 (configuration not stated),6.0%,9.1,1.05,1,-5.9,5.8
CCOc1ccc(-c2nc(C#N)c(N3CCCCCC3)o2)cc1,4.0%,0.1,1,2.43*,-13.9,-4.6
COc1ccc(Oc2c(C)oc3c(CN(C)C)c(O)ccc3c2=O)cc1,5.0%,0.2,1.16,3.92*,-8.0,25.0
CCOc1ccc(S(=O)(=O)NCc2ccc(F)cc2)c2cccnc12,10.0%,1.0,1.06,3.55*,-9.6,-2.6
COC(=O)c1ccccc1NC(=O)c1ccc2c(c1)C(=O)N(Cc1ccco1)C2=O,19.0%,-1.5,1.07,3.06*,2.1,29.9
COC(=O)c1ccc(COc2ccc3c4c(c(=O)oc3c2)CCC4)o1,23.0%,-12.1,1.06,2.47*,-2.2,3.0
CN1CCN(Cc2c(O)c(Cl)cc3c(-c4ccccc4)cc(=O)oc23)CC1,6.0%,-1.6,1.07,1.58,-8.4,-2.5
CC(C)c1nc(N2CCOCC2)c(C#N)c2c1CCC2,5.0%,-2.7,1.03,2.03*,22.6,-29.0
O=C(O)COc1ccc2c(c1)CCCC2,2.0%,2.7,1.06,1.12,-10.3,1.2
Cc1cc(C)n(-c2nc(NCc3cccnc3)c3c4c(sc3n2)COC(C)(C)C4)n1,5.0%,-3.2,1.08,3.7*,3.4,29.6
C=CCn1c(N)c(C(=O)Nc2ccccc2)c2nc3ccccc3nc21,1.0%,-6.6,1.06,1.41,14.3,17.5
CCN(CC)S(=O)(=O)c1ccc2[nH]cc(C(=O)NCCN3CCCCCC3)c(=O)c2c1,8.0%,-0.6,1.06,2.92*,-5.6,11.9
COc1ccc(N(Cc2cc3cc(OC)ccc3[nH]c2=O)C(=O)c2cccnc2)cc1,10.0%,-5.2,1.09,2.7*,1.8,25.1
Cc1cc(C)c(C(=O)COC(=O)Cn2cnnn2)cc1C,2.0%,-0.1,1.01,1.13,-2.9,21.1
CCOC(=O)C1CCN(Cc2cn[nH]c2-c2ccccc2)CC1,10.0%,0.5,1.03,3.83*,-10.8,25.4
CSc1nc(N)c2ncn([C@@H]3O[C@H](COP(=O)(O)OP(=O)(O)O)[C@H](O)C3O)c2n1 (some centres not stated),·,-1.8,·,·,·,·
CCCc1nnc(NC(=O)CCC(=O)Nc2ccc(F)cc2)s1,8.0%,1.4,0.99,1.09,-9.2,27.6
COc1cc2c(cc1OC)C(c1cc3cc(OC)c(OC)cc3[nH]c1=O)N(C(=O)C1CC1)CC2 (configuration not stated),11.0%,-2.5,1.15,2.59*,7.4,29.9
CCOC(=O)c1[nH]c2cc(OC)c(OC)cc2c1NC(=O)C(C)N1CCN(Cc2ccccc2)CC1 (configuration not stated),4.0%,-5.1,1.02,2.49*,11.1,-1.5
CCc1cc(=O)oc2cc(OCc3nn[nH]n3)ccc12,11.0%,-13.3,1.07,3.04*,-1.6,-3.0
NC(C(=O)N[C@@H]1C(=O)N2C(C(=O)O)=C(Cl)CS[C@H]12)c1ccccc1 (some centres not stated),·,2.6,·,·,·,·
Cc1nc2ccc3nc(NC(=O)c4ccc5c(c4)OCCO5)sc3c2s1,7.0%,-3.6,1.04,3.47*,-3.8,36.4
Cc1cccn2c(=O)c3cc(C#N)c(=NC(=O)c4ccccc4)n(Cc4ccco4)c3nc12,7.0%,·,1.09,2.26*,1.9,30.3
FC(F)(F)c1cc(-c2ccco2)nc(-n2nnc3ccccc32)n1,11.0%,-1.0,1,2.39*,-5.6,13.4
SMILES,NADH coupling,Hsp90 inh,A340 absorber,Fluor 339 460,Cdc25B inh,DUSP1 inh
Cc1ccccc1Cn1nc(C)c(NC(=O)c2cc3nc(-c4ccco4)cc(C(F)(F)F)n3n2)c1C,12.0%,-2.2,1.08,1.83,-1.2,31.1
O=C1CCC(=O)N1c1nc2n(n1)C(c1ccccc1)C=C(c1ccc(Br)cc1)N2 (configuration not stated),6.0%,2.1,1.04,1.44,-0.2,0.7
Cn1nnc2cc(C(=O)N3CCC(c4ccccc4)C3)ccc21 (configuration not stated),2.0%,0.0,1.02,1.15,1.9,22.7
CCOC(=O)N1CCN(c2nc(-c3cccc(OC)c3)cc(C(F)(F)F)n2)CC1,4.0%,·,0.99,1.26,-27.0,9.4
Cc1cc(=O)oc2cc(OC(C)C(=O)O)c(Cl)cc12 (configuration not stated),25.0%,1.4,1.05,3.17*,-15.3,6.3
Cc1ccc(S(=O)(=O)N2CCOCC2)cc1C(=O)NCc1ccco1,6.0%,-4.5,0.99,1,-0.1,6.0
Cc1ccc2[nH]c(=O)c(CN(C)C(=O)c3ccccn3)cc2c1,8.0%,-2.0,1.06,1.78,6.6,-17.2
Cc1ccc(S(=O)(=O)NCCSc2nnnn2-c2cc(C)ccc2C)cc1,5.0%,-2.2,1.04,1.12,-30.6,-3.0
CCNc1nc(C)cc(COC)c1C#N,8.0%,-4.5,1.07,2.16*,-9.1,3.0
CCOc1nc(C)ccc1-c1noc(-c2ccncc2)n1,3.0%,-3.3,1.03,1.13,-6.3,-4.8
CCC(=O)Nc1c(C#N)c2nc3ccccc3nc2n1-c1ccc(C)cc1,10.0%,-2.5,1.07,3.72*,8.5,-18.1
CN1/C(=C\C(=O)C(F)F)C(C)(C)c2ccccc21,5.0%,-32.6,1.03,1.14,-3.5,-3.5
COCCCN=C(c1ccco1)n1c(=S)nc(-c2ccco2)n(CCCOC)c1=S,9.0%,·,1.25,1.02,-4.7,5.9
Oc1ccc(-c2nc(-c3ccc(F)cc3)c(-c3ccncc3)[nH]2)cc1,·,-0.2,·,·,·,·
CN(C)CCNC(=O)c1ccc(COCC(F)(F)F)cc1,3.0%,-0.7,0.99,1,-13.3,-1.3
CC(=O)c1cccc(NC(=O)C2CCCC2)c1,3.0%,·,1.04,1.1,-12.1,-3.2
Cc1ccccc1Cc1c(C)nc2c(C(=O)NCc3ccco3)cnn2c1C,7.0%,-4.4,1.05,3.29*,-8.6,18.2
FC(F)(F)c1cc(-c2ccco2)nc(-n2nc(C(F)(F)F)cc2C2CC2)n1,11.0%,-2.1,1.04,3.42*,-5.7,1.7
CC1Cc2ccccc2N1C(=O)CSc1nnc(CNc2ccccc2)o1 (configuration not stated),3.0%,-1.6,0.99,1.08,-7.5,27.8
CCOC(=O)c1[nH]c2ccc(OC)cc2c1NC(=O)CCN1CCCC(C)C1 (configuration not stated),0.0%,-4.4,1.09,2.25*,-34.1,-8.3
Ic1ccc(N2CCN(Cc3c[nH]c4ncccc34)CC2)cc1,·,-0.1,·,·,·,·
Cc1ccc(NS(=O)(=O)c2ccc(NC(=O)c3ccc(Br)o3)cc2)c(C)c1,0.0%,-4.6,1.07,1.12,-17.4,-0.4
N=c1c(S(=O)(=O)c2ccccc2)cc2c(=O)n3ccccc3nc2n1CC1CCCO1 (configuration not stated),10.0%,-0.3,1.03,3.08*,4.1,20.4
COc1ccc(Oc2coc3c(CN(C)C)c(O)ccc3c2=O)cc1,14.0%,·,1.16,2.26*,-14.5,12.7
